Molecules are shown by their SMILES. Several values for one entry are separate records, joined by “and”; a condition that tells them apart may be missing. Identical values can stand only once. This is part of a sample that, as a whole, favours compounds with a hit. Of some 83,000 tested, about 20% had one in any assay.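 Treatment: one concentration, 48 hours, 96-well format. Scoring: percent growth, with anything below 10 considered active.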 Activity calls are given as the source filed them.

The subject of the assay is NCI-H23 lung. Put plainly: NCI-60 one-dose screen, 48 h (100 = growth as untreated, 0 = no growth, -100 = all killed). The note with it: 10 µM unless noted. As to the method: Growth inhibition of the NCI-H23 human Non-Small Cell Lung tumor cell line is measured as a screen for anti-cancer activity. Cells are grown in 96 well plates and exposed to the test compound for 48 hours. Compounds are tested at a single concentration, which is 10^-5 M for most compounds. The reported endpoint is percent growth (GI% or GIPRCNT), where numbers from 0 - 100% represent growth inhibition, and numbers from -100% - 0 represent cell death. For example, a value of 40 represents 60% growth inhibition. A value of 0 means no net growth occurred over the course of the experiment. A value of -40 indicates 40% of cells at the beginning of the experiment died by the end of the experiment. A value of -100 means all cells are dead at the end of the experiment.
NCI-60 Human Tumor Cell Lines Screen was performed using the standard one-dose NCI protocol, which is described in more detail at https://dtp.cancer.gov/discovery_development/nci-60/default.htm.
Compounds with GIPRCNT values below 10 were considered active. Activity score was based on GIPRCNT using the following formula: […]
Score is 0 for GIPRCNT values of 100 or above, 50 for GIPRCNT values of 0, and 100 for GIPRCNT values of -100.
For the compound `OC1COC(OCc2ccccc2)C(O)C1O` (stereo not given), the growth is 106% (inactive). On to `CC(C)NCC(O)c1ccc(O)c(O)c1` (stereo not given), for which the growth was 98.6% (inactive) and 68.3% (inactive) and 98.2% (inactive).

Turning to `O=C1OC(c2ccccc2)=N/C1=C\c1ccccc1`, the growth was 99.8% (inactive).

For the compound `Nc1ccc2c(O)cc(S(=O)(=O)O)cc2c1`, the growth is 93.8% (inactive) and 96.2% (inactive). Consider `CCCCCCCCCCNC(=O)CI`, for which the growth is -48.8% (active). As for `C#CCOC(=O)Nc1ccccc1`, the growth was 98.9% (inactive). Take `CC1(C)COC(=S)N1`: the growth was 101% (inactive). Consider `NC(Cc1c[nH]c2ccccc12)C(=O)O` (stereo not given), for which the growth is 106% (inactive) and 108% (inactive). As for `CCCCOc1ccc(Nc2cc(Cl)ccc2C(=O)O)cn1`, the growth is 103% (inactive) and 92.9% (inactive). As to `COc1ccc2cc1Oc1ccc(cc1)C[C@H]1c3cc(c(OC)cc3CCN1C)Oc1c(OC)c(OC)cc3c1[C@H](C2)N(C)CC3`, the growth is 92.7% (inactive).

On to `Cc1ccc(S(=O)(=O)c2ccccc2)cc1`, for which the growth was 54.5% (inactive).

On to `NC(=O)NCCCC(N)C(=O)O` (stereo not given), for which the growth was 103% (inactive). As for `O=[N+]([O-])c1cccc(SSc2cccc([N+](=O)[O-])c2)c1`, the growth was 98.8% (inactive). As to `COc1ccc(C(=O)CC(c2ccccc2)C(C#N)c2ccccc2)cc1` (stereo not given), the growth is 88.4% (inactive). As for `Cl`, the growth is 97.5% (inactive).

Turning to `CCCCOC(=O)/C=C\C(=O)NC(N)=O`, the growth was 85.7% (inactive). On to `Cc1ccc(=O)[nH]n1`, for which the growth was 97.8% (inactive) and 98.7% (inactive). As for `O=CN1CCCCC1`, the growth is 91.5% (inactive). Consider `COc1ccc(N/C=C/C2=[N+](C)c3ccccc3C2(C)C)c(OC)c1`, for which the growth was 79.8% (inactive).

For the compound `NC1CCC(C(=O)O)CC1` (stereo not given), the growth was 111% (inactive) and 108% (inactive). On to `CC1CCC(C(C)C)C(NNC(N)=O)C1` (stereo not given), for which the growth is 106% (inactive). In the case of `OCC1OC(O)C(O)C(O)C1O` (stereo not given), the growth is 102% (inactive).

On to `CC(=O)NCC(=O)c1ccc([N+](=O)[O-])cc1`, for which the growth is 95% (inactive).

On to `O=C1CSC2=NCCN12`, for which the growth is 87.7% (inactive) and 90% (inactive). On to `CC(C)(O)C(=O)O`, for which the growth was 106% (inactive). With `CCOC(=O)c1c(C)cc(=O)oc1C`, the growth is 101% (inactive). As for `C/C(=C\c1ccccc1)c1ccccn1`, the figure is 107% (inactive).

Take `CCCCNc1ccc(Nc2ccccc2)cc1`: the growth is 41.7% (inactive). With `CC(C)C(C)(C)c1ccc(O)cc1` the figure was 103% (inactive). With `O=C(/C=C/c1ccccc1)c1ccccc1`, the growth is 84.6% (inactive). With `CC1CCC2(C(=O)O)CCC3(C)C(=CCC4C5(C)CCC(O)C(C)(C)C5CCC43C)C2C1C` (stereo not given), the growth was 91.9% (inactive) and 88.2% (inactive). For `CC(C)NC(=O)N/C=C(\C#N)C(N)=O`, the growth was 92.7% (inactive). Take `CN(C)CC1CCCCCC(CN(C)C)C1=O` (stereo not given): the growth is 97.2% (inactive).

Take `CC1CCC2(OC1)OC1CC3C4CC=C5CC(O)CCC5(C)C4CCC3(C)C1C2C` (stereo not given): the growth is 104% (inactive).

For `CC1=C/C(O)CC(=O)Cc2nc(co2)C(=O)N2CCC=C2C(=O)OC(C(C)C)C(C)/C=C\C(=O)NC/C=C\1` (stereo not given), the growth is 78.7% (inactive). For `CN(C)c1ccc(/C=C\C(=O)c2ccccc2)cc1`, the growth is 98.4% (inactive) and 91% (inactive) and 97.5% (inactive). On to `CCCCCCCCCCCCCCCc1ccc(N)c(OC2OC(CO)C(O)C(O)C2O)c1` (stereo not given), for which the growth is 80.9% (inactive). As for `CCCCCCCCCCCCCCCCC(C(=O)O)C(O)(CC(=O)O)C(=O)O` (stereo not given), the figure is 105% (inactive) and -38.2% (active); as for `COc1cc(C(O)C2C(=O)OCC2C2(c3ccc4c(c3)OCO4)SCCCS2)cc(OC)c1OC` (stereo not given), 93.8% (inactive).

As to `N#CC(C#N)N=Nc1cc(Cl)ccc1Cl`, the growth is 106% (inactive).

(Values after PubChem BioAssay (NCI).)
